Most compounds without a hit are left out; they make up all but 3.2% or so of the library.
TWEAK-Fn14 inh – inhibitors of TWEAK-Fn14 interaction signaling; 360,000 tested, 2% active; inhibition, % at 10 µM; TWEAK-stimulated Fn14 reporter cells, luciferase luminescence, 8 h; in the data active means inhibition above about 50%
TROY NFkB inh – blocks TROY-dependent signaling in reporter cells; 360,000 tested, 0.98% active; Q293 LMP1-TROYcd NF-kB luciferase reporter, 4 h; inhibition, % at 10 µM;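 active means compounds whose plate-normalised and pattern-corrected inhibition of the luciferase reporter signal at the single screening dose is 50% or more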
LMP1 NFkB inh – reduces LMP1-driven NF-kappaB luciferase signal. 350,000 tested, 0.69% active. LMP1-induced NF-kappaB luciferase reporter cells, luminescence. inhibition, % at 12.5 µM. AID 504558; in the data active means inhibition above about 41%;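 further: 0% = neutral control wells and 100% = reference inhibitor control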
LGR2 inh – inhibitors of bursicon-induced Drosophila LGR2 receptor cAMP signaling; HEK293 LGR2, CRE-luciferase, bursicon-stimulated, 4 h; inhibition, % at 9.99 µM; 380,000 tested, 0.35% active; AID 720647;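 active means drop in luminescence signal, shown as inhibition above about 50% in the replicate tests, limit read from the data, passing the limit was not always enough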;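 further: agonist challenge used bursicon conditioned medium at about half maximal strength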
PAX8 reporter – PAX8 transcriptional activity inhibition. RMG-I TPO-luciferase reporter, SteadyGlo, 24 h. inhibition, % at 12.6 µM. 360,000 tested, 1.2% active. AID 652154;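 active means mean replicate inhibition at least 60% with every replicate also reaching 60%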;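 further: luciferase light reporting Pax8 driven TPO promoter activity; plate controls were median of neutral control wells for no effect and mitoxantrone controls for full effect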
EWS-Fli block – EWS/Fli transcriptional activity inhibition; inhibition, % at 12.6 µM; AID 651661; 350,000 tested, 0.67% active; A673 NR0B1-luciferase reporter, viability-normalised;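 active means mean inhibition of at least 50% after viability correction, with every replicate also passing that limit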;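 further: firefly luciferase signal divided by Alamar Blue viability fluorescence both relative to DMSO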
An asterisk follows results filed as active; ? = inconclusive; / = no result shown; ! = not confirmed by another sample.

SMILES | TWEAK-Fn14 inh | TROY NFkB inh | LMP1 NFkB inh | LGR2 inh | PAX8 reporter | EWS-Fli block
C[C@H](CO)N1C[C@H](C)[C@H](CN(C)S(=O)(=O)c2ccccc2F)OCc2ccccc2-c2c(n(C)c3ccccc23)C1=O | / | / | / | 21 | 9 | 5
CC(C)N1C(=O)/C(=C\c2nc3ccccc3c(=O)n2-c2ccccc2)c2ccccc21 | 54* | -8 | -3 | ? | 35 | /
C[C@@H]1CN([C@@H](C)CO)C(=O)c2cc(NC(=O)CCC(F)(F)F)ccc2O[C@@H](C)CCCCO[C@@H]1CN(C)C(=O)Cc1ccccc1 | / | / | / | 12 | -2 | 5
COc1ccc(C(=O)Nc2nc3ccccc3c(=O)[nH]2)cc1 | 53* | -25 | -1 | ? | / | -6
CO[C@@H]1CN(C)C(=O)c2cc(NC(=O)c3ccc(F)cc3)ccc2OC[C@H](C)N(C(=O)CN(C)C)C[C@@H]1C | / | / | / | -3 | -6 | -5
CCn1c(NC(=O)c2ccc(C)cc2)c2ccccc2nc1=O | 5 | 8 | 79* | / | / | /
COc1ccc2nc(Nc3nc(C)c(C(C)=O)s3)sc2c1 | 64* | -3 | -36 | / | -194 | /
O=C1C=CC2=C3c4cc(O)c(O)cc4CC3(O)COC2=C1O (stereo not given) | 86* | 0 | 9 | 5 | / | -2
O=C(O)c1ccc(/C=N\Nc2ccc(S(=O)(=O)N3CCOCC3)cc2[N+](=O)[O-])cc1 | -4 | 6 | -5 | -7 | -18 | 7
Nc1ccc(C(=O)N/N=C\c2cc(N=Nc3cccc4ccccc34)ccc2O)cc1 | 17 | -23 | 60* | / | 19 | /
O=C1C(Cl)=C(NCCc2ccccc2)C(=O)c2ccccc21 | 2 | -23 | -5 | -23 | -13 | -14
Cc1cc(/C=C2\SC(=S)N(C)C2=O)c(C)n1-c1ccccc1O | 96* | 61* | 0 | -32 | -127 | -60
CCCC(=O)Nc1ccc2c(c1)OC[C@@H](C)N(C(=O)CN(C)C)C[C@@H](C)[C@@H](OC)CN(C)C2=O | / | / | / | 11 | 0 | -1
N#C[C@H]1[C@@H](c2ccccc2)[C@H](CO)N1C(=O)Nc1cccc(F)c1 | / | / | / | -5 | -10 | 4
CN1C2CCC1/C(=C\c1ccccc1F)C(=O)/C2=C/c1ccccc1F | 83* | 20 | 4 | 20 | 9 | /
O=C(NCCC1=CCCCC1)c1coc(=O)c(Br)c1 | 92* | 9 | -53 | / | / | /
C[C@@H]1CN([C@@H](C)CO)S(=O)(=O)c2ccc(C#CCN(C)C)cc2O[C@H]1CN(C)C(=O)C1CCC1 | / | / | / | -1 | / | 0
Cn1cccc1CC(=O)NNC(=S)Nc1ccc(Cl)cc1 | -10 | -43 | -12 | 0 | -17 | -4
Cc1cccn2cc(-c3ccc(Cl)cc3)nc12 | 53* | 9 | 1 | 18 | -57 | 28
CC1OC2CC(=O)OC2C2=C1C(=O)c1c(O)cccc1C2=O (stereo not given) | 107* | 57* | / | 100* | / | 50
O=S(=O)(NC1c2cccc3cccc(c23)C1Sc1ncccn1)c1ccccc1 (stereo not given) | 108* | 91* | 61* | 16 | -3 | 6
CC(Nc1cccc2ccccc12)C(=O)N/N=C/c1ccccn1 (stereo not given) | 55* | -5 | 4 | / | / | /
Cc1c(Cc2ccccc2)sc(NC(=O)/C=C/c2cccc3ccccc23)c1C(N)=O | 17 | -20 | 13 | 13 | 5 | 60*
Cc1ccc(CNc2ccc3c(c2)ncn3C(C)(C)C)cc1 | 8 | 63* | -31 | -55 | -181 | -118
COc1ccc(S(=O)(=O)N2CCN(C(=O)C3COc4ccccc4O3)CC2)cc1 (stereo not given) | -13 | 9 | 1 | 12 | 12 | 15
SMILES | TWEAK-Fn14 inh | TROY NFkB inh | LMP1 NFkB inh | LGR2 inh | PAX8 reporter | EWS-Fli block
COc1ccc(S(=O)(=O)Nc2ccc3c(c2)C(=O)N([C@@H](C)CO)C[C@@H](C)[C@@H](CN(C)S(=O)(=O)c2ccc(Cl)cc2)OCCCC[C@H](C)O3)cc1 | / | / | / | 6 | -29 | -2
COc1ccc(NC(=O)Nc2ccc3c(c2)C(=O)N([C@H](C)CO)C[C@@H](C)[C@@H](CN(C)Cc2ccc(Oc4ccccc4)cc2)O3)cc1 | / | / | / | -5 | 22 | 7
COCC#Cc1ccc2c(c1)O[C@@H](CN(C)Cc1ccccc1)[C@@H](C)CN([C@@H](C)CO)S2(=O)=O | / | / | / | 10 | / | -7
O=[N+]([O-])c1cc(/C=N/NC(=S)Nc2ccccc2Cl)ccc1Cl | -40 | 5 | 6 | -3 | 4 | 24
COc1ccc2c3c(n(C)c2c1)[C@H](CO)N(C(=O)Cc1ccccc1)CC31CN(C(C)=O)C1 | / | / | / | 0 | / | 6
C=CCOC(=O)C1=C(C)N=c2s/c(=C3\C(=O)N(CC(=O)O)c4ccccc43)c(=O)n2C1c1ccc(OC)cc1 (stereo not given) | 59* | -4 | -3 | -6 | 8 | -3
Cc1ccc(NC(=S)N(CCCN2CCOCC2)Cc2ccccn2)cc1 | 9 | -37 | -8 | -2 | 110* | 3
COCC(=O)N(C)C[C@H]1Oc2ncc(-c3cccc(OC)c3)cc2C(=O)N([C@@H](C)CO)C[C@@H]1C | / | / | / | 5 | / | 0
O=C(Cn1cnnn1)OCC(=O)c1ccc(Cl)s1 | -6 | 71* | -7 | / | -8 | /
Cc1ccc2c(c1)/C(=N/OS(=O)(=O)c1ccccc1)CCS2 | 21 | -11 | 4 | / | / | /
CC1CN(c2sc(S(C)(=O)=O)nc2S(=O)(=O)c2ccc(Cl)cc2)CC(C)O1 (stereo not given) | 57* | 20 | 4 | 23 | 6 | 16
CCS(=O)(=O)N1CCN(c2ccnc3cc(Cl)ccc23)CC1 | 5 | -1 | 3 | 30 | 13 | 11
CN(C)c1ccc(C=c2c3ccccc3n3c2c2ccccc2[n+]3C)cc1 | 25 | 23 | -5 | 30 | 88* | 8
C[C@@H]1CCCCO[C@H](CN(C)S(=O)(=O)c2ccc(F)cc2)[C@@H](C)CN([C@H](C)CO)C(=O)c2cc(NC(=O)Nc3ccc(C(F)(F)F)cc3)ccc2O1 | 14 | 2 | 3 | 3 | 74*! | 7
C[C@@H]1CN([C@H](C)CO)S(=O)(=O)c2ccc(-c3ccncc3)cc2O[C@H]1CN(C)C(=O)c1cccc(F)c1 | / | / | / | 7 | 13 | 5
O=C(O)c1cc(-c2ccc(/C=C3/SC(=S)N(Cc4ccccc4)C3=O)o2)ccc1Cl | 34 | 52* | 8 | ? | -23 | -11
S=C1SCN(Cc2ccccc2)CN1Cc1ccco1 | 10 | -4 | 42* | -2 | 3 | 1
CN(C)C(=O)c1ccc(-c2ccc([C@@H]3[C@@H](CO)N4C(=O)CN(C(=O)C5CC5)C[C@@H]34)cc2)cc1 | / | / | / | -4 | -9 | 5
